Assay outcomes as filed in PubChem BioAssay.
tim23-1 inh = tim23-1 yeast growth inhibition | S. cerevisiae tim23-1 growth, BacTiter-Glo luminescence, 24 h | inhibition, % at 20 µM | 330,000 tested, 1.3% active | AID 463212;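 active means growth inhibition of the mutant yeast at or above 50%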;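 further: temperature-sensitive mutant grown at 25 °C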
TIM10 inh = TIM10 yeast growth inhibition; 330,000 tested, 1.4% active; inhibition, % at 10 µM; S. cerevisiae TIM10 strain growth, BacTiter-Glo luminescence, 24 h;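 active means inhibition of 40% or more at the single tested concentration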;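 further: wild-type TIM10 isogenic control strain grown at permissive 25 °C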
NLRP3 yeast inh = blocks the NALP3 inflammasome reconstituted in yeast | Yeast reconstituted NLRP3/ASC/caspase-1, beta-gal luminescence, 24 h | inhibition, % at 10 µM | 330,000 tested, 0.39% active;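 active means inhibition of 50% or more; inactive means inhibition below 50%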
tim10-1 inh = growth inhibitors of tim10-1 mutant yeast; AID 463190; 330,000 tested, 2.2% active; inhibition, % at 20 µM; S. cerevisiae tim10-1 ts strain growth, BacTiter-Glo, 24 h;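 active means inhibition of at least 40%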;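 further: mutant grown at 25 °C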
PfHsp90 set2 = growth inhibition of yeast expressing Plasmodium Hsp90 | 310,000 tested, 0.32% active | S. cerevisiae expressing PfHsp90, BacTiter-Glo ATP, 48 h; yeast lacking PDR1 and PDR3 efflux regulators | inhibition, % at 9.4 µM | AID 504621;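 active means every replicate shows inhibition above about 80%, whatever the replicate mean, limit read from the data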
tim10-1 confirm = tim10-1 yeast growth inhibition, confirmed. inhibition, % at 20 µM. shares compounds with tim10-1 inh. 7,400 tested, 56% active. AID 463213. S. cerevisiae tim10-1 ts strain growth, BacTiter-Glo, 24 h;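 active means inhibition of yeast growth at or above a set limit in either of two repeat tests at 20 µM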;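 further: tim10-1 mutant grown at permissive 25 °C to find synthetic lethal compounds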
Numbers stand for hits; 0 = inactive; - = no result shown. Hits are enriched below; roughly 3.7% of the tested compounds scored in any of these assays.

SMILES | tim23-1 inh | TIM10 inh | NLRP3 yeast inh | tim10-1 inh | PfHsp90 set2 | tim10-1 confirm
OC(CNCCC(c1ccccc1)c1ccccc1)COc1ccccc1 (stereo not given) | 0 | 0 | 0 | 0 | 0 | -
Brc1cccc(C2Nc3cccc4cccc(c34)N2)c1 | 0 | 0 | 0 | 0 | 0 | -
COc1ccc(C/C(=N\OC(C)=O)c2ccc(OC)cc2)cc1 | 0 | 0 | 0 | 46 | 0 | 45
CC1CCN(c2ccc(S(=O)(=O)N3CCC(C)CC3)cc2N)CC1 | 0 | 0 | 0 | 40.6 | 0 | 0
O=C(Cn1c(O)c(/C=C2\C=Nc3ccc(Br)cc32)sc1=O)N1CCCC1 | 0 | 0 | 0 | 51.6 | 0 | 0
CCc1ccc(S(=O)(=O)Nc2nnc(N)s2)cc1 | 0 | 0 | 0 | 0 | 0 | -
C(=C\c1ccccc1)/CSc1nnc(-c2ccccc2)n1Cc1ccco1 | 0 | 0 | 0 | 44 | - | 0
COc1ccc(S(=O)(=O)N2CCCCCC2)cc1N(C)S(=O)(=O)c1ccc(C)cc1 | 0 | 0 | 0 | 0 | 0 | -
CCCCNC(=O)c1ccc(/C=C2\Oc3ccccc3N(C)C2=O)cc1 | 0 | 0 | 0 | 0 | 0 | -
O=C(Nc1ccc(F)cc1)c1ccc2c(=O)n3c(nc2c1)CCCCC3 | 0 | 0 | 0 | 0 | 0 | -
O=C(c1ccc2nccnc2c1)N1CCCC(Nc2ccc(F)c(F)c2)C1 (stereo not given) | 0 | 0 | 0 | 0 | 0 | -
N#CCC1c2ccccc2CCN1C(=O)Nc1ccc(C(F)(F)F)cc1 (stereo not given) | 0 | 0 | 0 | 46.4 | 0 | 40.8
CCOc1cccc(/C=N/Nc2ccc(S(=O)(=O)N(CC)CC)cn2)c1O | 0 | 0 | 0 | 41 | 0 | 0
COc1ccc(CN(C(=O)CN2C(=O)C(C)Oc3ccccc32)C2CCCC2)c(OC)c1 (stereo not given) | 0 | 0 | 0 | 41 | 0 | 0
COc1ccc(C(CNC(=O)C2CC(=O)N(Cc3ccccc3)C2)N2CCOCC2)cc1 (stereo not given) | 0 | 0 | 0 | 0 | 0 | -
Cc1ccc(S(=O)(=O)NCCC(c2ccccc2)c2ccco2)cc1 (stereo not given) | 0 | 0 | 0 | 0 | 0 | -
CCc1cc(-c2n[nH]c(=S)n2CC)cs1 | 0 | 0 | 0 | 0 | 0 | -
C=CCc1c(C)nc(-c2ccccc2)nc1N/N=C(\C)c1ccccc1 | 0 | 0 | 0 | 0 | 0 | -
Cc1ccc(Nc2ncccc2C(=O)O)cc1C | 0 | 0 | 0 | 0 | 0 | -
Cc1ccc(NC(=O)CSCc2n[nH]c(=O)[nH]2)c(Br)c1 | 0 | 0 | 0 | 0 | 0 | -
CC(C)(C)OC(=O)N[C@@H](Cc1ccccc1)c1nnc(S(=O)(=O)Cc2cccc(F)c2)o1 | 0 | 0 | 0 | 59 | - | 50
O=C(CCc1ccccc1)Nc1nc2nc(-c3ccccc3)cc(=O)n2[nH]1 | 0 | 0 | 0 | 0 | 0 | -
CCOc1ccc(OCC)c(NC(=O)CN2CCN(c3cccc(C)c3)CC2)c1 | 0 | 0 | 0 | 46.4 | 0 | 0
O=C(Nc1ccc(N2CCOCC2)c(Cl)c1)c1c(F)c(F)c(F)c(F)c1F | 0 | 0 | 0 | 50 | 0 | 40
Cc1ccc(-c2cc3nc(-c4ccccc4)cc(N4CCC5(CC4)OCCO5)n3n2)cc1 | 0 | 0 | 0 | 0 | 0 | -
SMILES | tim23-1 inh | TIM10 inh | NLRP3 yeast inh | tim10-1 inh | PfHsp90 set2 | tim10-1 confirm
Cc1ccccc1NC(=S)N1CCC(C(=O)c2ccc(F)cc2)CC1 | 0 | 0 | 0 | 42 | 0 | 0
CC(C)OP(=O)(OC(C)C)C(Nc1ccccn1)c1ccc(F)cc1 (stereo not given) | 0 | 0 | 0 | 45.6 | 0 | 0
Cc1nc2c(-c3ccc(F)cc3)c(C)nn2c(N2CCOCC2)c1C | 0 | 0 | 0 | 44.5 | 0 | 0
COc1cc(/C=C/C(=O)CC(=O)/C=C/c2ccc(O)c(OC)c2)ccc1O | 0 | 0 | - | 0 | 0 | 39
CN(C)/C=C1/C=C(C=O)OC1=O | 0 | 0 | 0 | 0 | 0 | -
CC(C)(C)n1nnnc1C(c1ccccc1F)N(Cc1ccco1)CC1CCCO1 (stereo not given) | 0 | 0 | 0 | 41 | 0 | 0
C=C(C)CNC(=S)N/N=C1\CCCCc2ccccc21 | 0 | 0 | 0 | 55 | 0 | 41
O=C1C2C3CCCC3=C3CCCC3C2C(=O)N1c1ccc(Cl)cc1 (stereo not given) | 0 | 0 | 0 | 42 | 0 | 31
NCCCn1c(C(=O)c2ccc(Cl)cc2)c2ccc([N+](=O)[O-])cc2[n+]1[O-] | 0 | 0 | 0 | 0 | 0 | -
COc1ccc(-c2cc(-c3ccccc3O)[nH]n2)cc1OC | 0 | 0 | 0 | 0 | - | -
O=C(CNC(=S)N(Cc1ccccc1)Cc1ccccc1F)NCCc1ccccc1 | 0 | 0 | 0 | 41.5 | - | 0
COc1ccc(/C=C/C(=O)c2ccccc2)c(OC)c1 | 0 | 0 | 0 | 44 | 0 | 0
N#CCCN1CCCc2cc(N=Nc3ccc(C(F)(F)F)cc3)ccc21 | 0 | 0 | 0 | 41.2 | 0 | 34.1
COc1ccc(CN(C(=O)CN2C(=O)COc3ccccc32)C2CCCC2)c(OC)c1 | 0 | 0 | 0 | 40 | 0 | 0
O=C(CSc1nnc(-c2ccccn2)n1Cc1ccco1)c1ccccc1 | 0 | 0 | 0 | 0 | 0 | -
CCOc1ccc(NC2=C(OC)C(=O)c3ccccc3C2=O)cc1 | 0 | 0 | 0 | 44 | 0 | 0
Cc1cccn2c(=O)c(C(=O)NC3CCCCC3C)c(O)nc12 (stereo not given) | 0 | 0 | 0 | 0 | 0 | -
O=C1CC(/C=C/c2ccccc2)=Nc2ccccc2N1 | 0 | 0 | 0 | 0 | 0 | -
CCCCn1c(O)c(/C=C2\C=NN=C2c2ccccc2)sc1=S | 0 | 0 | 0 | 0 | 0 | -
COc1ccc(-c2ncncc2-c2ccc(OC)c(OC)c2)c(O)c1 | 0 | 0 | 0 | 0 | 0 | -
COC(=O)c1cccnc1-n1c(=O)c2cccnc2n(Cc2cccc([N+](=O)[O-])c2)c1=O | 0 | 0 | 0 | 0 | 0 | -
NC(=S)n1[nH]c(-c2ccc([N+](=O)[O-])cc2)c(N=Nc2cccc(Cl)c2)c1=O | 0 | 0 | 0 | 41 | 0 | 43
Cc1cc(Cl)ccc1OC(C)C(=O)N1CCCN(C(=O)C(C)Oc2ccc(Cl)cc2C)CC1 (stereo not given) | 0 | 0 | 0 | 44 | 0 | 0
Cc1ccccc1N(CC(=O)NC1CCCCC1)C(=O)CCCC(=O)Nc1ccccn1 | 0 | 0 | 0 | 0 | 0 | -
CN(C)CCNC(=O)c1ccc2c(=O)n(Cc3ccc(Cl)cc3)c(=S)[nH]c2c1 | 0 | 0 | 0 | 45 | 0 | 0
SMILES | tim23-1 inh | TIM10 inh | NLRP3 yeast inh | tim10-1 inh | PfHsp90 set2 | tim10-1 confirm
Fc1ccccc1CNc1cc(Cl)cc(Cl)c1 | 0 | 0 | 0 | 59 | 0 | 65
CCOC(=O)Nc1ccc2c(CNC(C)c3ccccc3OC)cc(=O)oc2c1 (stereo not given) | 0 | 0 | 0 | 46.6 | 0 | 0
CCc1ccc(-n2nc3cc(C)c(N)cc3n2)cc1 | 0 | 0 | 0 | 0 | 0 | -
CCN(CC)c1ncccc1C(=O)NCc1cccs1 | 0 | 0 | 0 | 0 | 0 | -
COc1ccccc1C(=O)N1CCN(c2nc3cc(C)c(C)cc3cc2C#N)CC1 | 0 | 0 | 0 | 43.0 | 0 | 0
Cc1ccnc(NC(=O)c2cccc(S(=O)(=O)NCc3ccccc3)c2)c1 | 0 | 0 | 0 | 0 | - | -
Cc1cccc(C(C)C)c1NC(=O)COC(=O)CNS(=O)(=O)c1ccccc1 | 0 | 0 | 0 | 0 | 0 | -
